PubChem BioAssay (EPA / NIEHS)
Calls of active or inactive are those of the source. Rule for the calls: active = hit-call score of the fitted dose curve at least 0.9, where 1 is the maximum; inactive = score below 0.9.

System: not listed separately
Experiment: CCTE_Padilla_ZF_Score.Any: CCTE's 144 Hour Post-fertilization zebrafish Assay Score for Any Mortality or Malformation, Padilla Lab (AID 2284416)
How it was run: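 Wild-type zebrafish embryos with chorions, one per well in 10% Hanks' from 6–8 hpf, dosed in sealed plates at 26 C, 14:10 h light:dark; rinsed at 5 dpf; blinded scoring at 6 dpf for death or malformation, versus DMSO.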

Structure (SMILES)	outcome	AC50
CCN(CCO)S(=O)(=O)C(F)(F)C(F)(F)C(F)(F)C(F)(F)C(F)(F)C(F)(F)C(F)(F)C(F)(F)F	inactive	
O=C(F)C1(F)C(F)(F)C(F)(F)C(F)(F)C(F)(F)C1(F)F	inactive	
OCC(F)(F)C(F)(F)C(F)(F)C(F)(F)C(F)(F)C(F)(F)C(F)(F)C(F)(F)CO		5.84 µM (active)
O=S(=O)(O)CCC(F)(F)C(F)(F)C(F)(F)C(F)(F)C(F)(F)C(F)(F)C(F)(F)C(F)(F)F	inactive	
C[Si](Cl)(Cl)CCC(F)(F)C(F)(F)C(F)(F)C(F)(F)C(F)(F)C(F)(F)F	inactive	
OCC(O)CC(F)(F)C(F)(F)C(F)(F)C(F)(F)C(F)(F)C(F)(F)C(F)(F)C(F)(F)F (centres undefined)		9.82 µM (active)
O=S(=O)(Cl)C(F)(F)C(F)(F)C(F)(F)C(F)(F)C(F)(F)C(F)(F)C(F)(F)C(F)(F)F		12.1 µM (active)
O=C(O)C(F)(F)C(F)(F)C(F)(F)C(=O)O	inactive	
OCCCC(F)(F)C(F)(F)C(F)(F)C(F)(F)C(F)(F)C(F)(F)C(F)(F)C(F)(F)F	inactive	
O=C(O)C(F)(F)C(F)(F)C(F)(F)OC(F)(C(F)(F)F)C(F)(F)F	inactive	
C=C(C)C(=O)OCC(F)(F)C(F)(F)C(F)(F)C(F)F		30 µM (active)
CNS(=O)(=O)C(F)(F)C(F)(F)C(F)(F)C(F)(F)C(F)(F)C(F)(F)C(F)(F)C(F)(F)F		0.778 µM (active)
O=C(O)C(F)(F)OC(F)(F)C(F)(F)OC(F)(F)C(F)(F)OC(F)(F)F	inactive	
NC(=O)C(F)(F)C(F)(F)C(F)(F)C(F)(F)C(F)(F)C(F)(F)C(F)(F)F	inactive	
CN(C(=O)C(F)(F)C(F)(F)C(F)(F)F)[Si](C)(C)C	inactive	
FC(F)(F)C(F)(F)C(F)(F)CC1CO1 (centres undefined)	inactive	
NCC(F)(F)C(F)(F)C(F)(F)C(F)(F)C(F)(F)C(F)(F)C(F)(F)C(F)(F)F		32.9 µM (active)
NS(=O)(=O)C(F)(F)C(F)(F)C(F)(F)C(F)(F)C(F)(F)C(F)(F)F		1.81 µM (active)
O=C(Cl)C(F)(F)C(F)(F)C(F)(F)C(F)(F)C(F)(F)C(F)(F)F		76.8 µM (active)

System: TTR (gene 7276)
Experiment: CCTE_GLTED_hTTR_0.125uM: CCTE's human Transthyretin (hTTR) Inhibition Assay, with 0.125uM TTR, Great Lakes Toxicology and Ecology Division (GLTED) Lab (AID 2284431);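 note: hits lower the fluorescence signal relative to DMSO baseline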
How it was run: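 Cell-free displacement of ANSA probe from 0.125uM TTR after 2 h incubation with chemical. Fluorescence read at 380 nm excitation/475 nm emission; loss of signal relative to DMSO indicates T4-site displacement.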

Structure (SMILES)	AC50
O=C(c1ccccc1)c1ccc(O)cc1O	0.0464 µM (active)
CCN=C1C=CC(=C(c2ccc(N(CC)CC)cc2)c2ccc(N(CC)CC)cc2)c2ccccc21	1.85 µM (active)
CCC(Cc1c(I)cc(I)c(N)c1I)C(=O)O (centres undefined)	2.1 µM (active)
CCCCCCCC/C=C\CCCCCCCC(=O)N(C)CC(=O)O	3.75 µM (active)
CCN=c1cc2oc3cc(NCC)c(C)cc3c(-c3ccccc3C(=O)OCC)c-2cc1C	32.2 µM (active)
